Molecules are shown by their SMILES. About 83,000 compounds went through this panel and 20% of them were active in at least one assay; those are over-represented in the sample as a whole.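 In brief: 96-well plates, 48 h treatment, single concentration, percent growth endpoint.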 Values without a mark were called inactive. Calls of active or inactive are those of the source. Rule for the calls: active = growth percent below 10; inactive = the rest.

For the experiment, the system named is HCT-116 colon. In words: NCI-60 one-dose screen, 48 h (100 = growth as untreated, 0 = no growth, -100 = all killed). The following applies: 10 µM unless noted.
As to `CN1CCN(Cc2ccc(NC(=O)c3cncc(C#Cc4cnc5ccc(OCC6(C)COC6)nn45)c3)cc2C(F)(F)F)CC1`, the growth is -75.5% (active). `CC(=O)c1cc(C(=O)c2ccc(Br)cc2)n2cc(C)cc(C)c12`: the growth is 85.7%. Consider `COC(=O)C[Se]C(=O)Cc1c(C)n(C(=O)c2ccc(Cl)cc2)c2ccc(OC)cc12`, for which the growth is 4.82% (active).

With `N#Cc1cccc(CN2CCC3=C(C2)C(=O)N(Cc2ccc(Cl)cc2)C2=NCCCN23)c1`, the growth is 22.5%. Next, `C=CCn1c(SCC(=O)Nc2ccc(C(=O)/C=C/c3ccc(C)cc3)cc2)nnc1-c1c[nH]c2ccccc12`: -2.08% (active). In the case of `CCCn1cnc2c(c1=N)C(c1ccc(OC)cc1)c1sc3c(CC)cccc3c1O2` (stereo not drawn), the growth is 9.7% (active). `Cc1ccc(-c2cc3nc(C(Cl)Cl)nc(C)n3n2)cc1`: the growth is 108%.

As to `CCOC(=O)C(=O)CC(=O)N1C(=S)NC(=O)C1CC(C)C` (stereo not drawn), the growth was 95.4%. On to `COc1ccc(-c2nc(C(Cl)Cl)nc3cc(-c4ccccc4)nn23)cc1`, for which the growth was 1.5% (active).

As for `CNC(=O)c1cc(-c2ccc(NS(=O)(=O)c3ccc(C)cc3)cc2)nc2cccnc12`, the growth was 111%. Consider `NC(N)=Nc1ccc(Oc2cccc(Nc3ccc(Cl)c(C(F)(F)F)c3)c2)cn1`, for which the growth is -69.4% (active). Regarding `CCN1CCN(Cc2ccc(C(=O)Nc3ccc(C)c(Oc4ccc(-c5[nH]nc6ncnc(N)c56)cc4)c3)cc2C(F)(F)F)CC1`, the growth is 67%.

Regarding `COc1ccc(NC(=O)Nc2ccc3c(ccn3C(=O)c3cccc(F)c3)c2)cc1`, the growth was 45.8%. Regarding `CCn1c(SCC(=O)Nc2cccc(C(=O)/C=C/c3ccccc3Cl)c2)nc2ccccc2c1=O`, the growth is -26.3% (active).

Regarding `COc1ccc(-c2nn(-c3ccc(S(C)(=O)=O)cc3)cc2/C=N/O)cc1`, the growth was 107%. Consider `NC(N)=Nc1ccc(Oc2ccc(Nc3ccc(Cl)c(C(F)(F)F)c3)cc2)cc1`, for which the growth is 11.3%.

For `COc1ccc(NC(=O)CSc2nnc(-c3ccc4nc(-c5ccc(OC)c(OC)c5)[nH]c4c3)o2)cc1OC`, the growth was 98.1%. On to `Cc1ccc(-n2c(/C=C3\C(=O)Nc4ccccc43)ccc2CO)cc1`, for which the growth is 52.8%. As for `O=C(NNc1nc2cc(F)ccc2n2c(CO)ccc12)c1cnccn1`, the growth is 17.7%.

As to `Nc1ccccc1NC(=O)c1ccc(NC(=O)C/C=C/c2cccnc2)cn1`, the growth was 4.69% (active). Take `Cn1ccnc1C(=O)/C=C/c1ccc(CNC(=O)c2c(F)c(F)c(F)c(F)c2F)cc1`: the growth is 4.78% (active).

Turning to `C#C[C@]1(O)CC[C@H]2[C@@H]3CC=C4c5sc(-c6cccc(O)c6)nc5CC[C@]4(C)[C@H]3CC[C@@]21C`, the growth was -37.6% (active).

As to `COc1cc2c(cc1OC)C(Sc1ccc(F)cc1)c1c(nc(N)c(C#N)c1N)O2` (stereo not drawn), the growth is -74.2% (active). Regarding `N#Cc1cn(Cc2ccc(Cl)cc2Cl)c(C(=O)c2ccc(Br)cc2)c1N`, the growth is 101%. For `O=C(O)c1ccc(-n2cc(CNc3cc(F)c(F)c(F)c3)c(-c3cccc(F)c3)n2)cc1`, the growth is 86.2%. As for `CCc1cccc(NC(=O)CNc2cc(S(=O)(=O)N(C)C)cc(C)c2C)c1`, the growth is 91.3%. The figure for `COc1ccc2c(c1)c(-c1cc(N)n3nc(-c4cn(C)c5ccc(OC)cc45)cc3n1)cn2C` is -4.19% (active); for `C=C(C=O)[C@@H]1CC[C@]2(COC(C)=O)CC[C@]3(C)C(CC[C@@H]4[C@@]5(C)CC[C@H](OC(C)=O)C(C)(C)[C@@H]5CC[C@]43C)[C@@H]12` (stereo partly drawn) it is -58.4% (active).

`COc1ccc(-c2nc3ccc(-c4nnc(SCC(=O)Nc5ccc(C(=O)/C=C/c6ccc(Cl)cc6)cc5)o4)cc3[nH]2)cc1`: the growth is 100%. As to `COc1ccc(/C=C(\C#N)C(=O)N2c3ccccc3Sc3ccc(SC)cc32)cc1F`, the growth was 91.2%. As for `O=C(CNc1nc(-c2cccc([N+](=O)[O-])c2)cs1)Nc1cccc(Cl)c1`, the growth is 112%. Turning to `CC1(C)CC[C@]23CC[C@]4(C)[C@H](CC[C@@H]5[C@@]6(C)CCCN(CO)C(C)(C)[C@@H]6CC[C@]54C)[C@H]2[C@H]1OC3`, the growth was 22.1%.

With `C=C(C=O)[C@@H]1CC[C@]2(C)[C@H](CC=C3[C@H]4[C@@H](C)[C@H](C)CC[C@]4(C(=O)OC)CC[C@]32C)[C@@]1(C)CCC#N`, the growth is -57.8% (active). With `CN(C)C(=O)c1cc(-c2ccc3ncnc(NCc4ccccc4)c3c2)cnc1N`, the growth was 101%. Take `O=S(=O)(NCCCNc1nccc(-c2[nH]c(-c3ccccc3)nc2-c2ccc(Cl)c(O)c2)n1)c1cccc2ccccc12`: the growth is 16.3%. Consider `Nc1ccccc1NC(=O)c1ccc(NC(=O)C/C=C/c2cccnc2)cc1`, for which the growth was -29.3% (active).

Regarding `COc1cc(-c2nc(SCCC(C)C)nc(NNC(=O)c3ccncc3)c2C#N)cc(OC)c1OC`, the growth is 84.5%. `O=C(NNc1nc2cc(F)c(F)cc2n2cccc12)c1cnccn1`: the growth is 17.5%.

These data come from PubChem BioAssay (NCI).
